Source: PubChem BioAssay
Mtb betalactam: beta-lactam sensitization of Mtb H37Rv; AID 434955; 330,000 compounds, 0.27% hits; inhibition, % at 25 µM; M. tuberculosis H37Rv growth with meropenem, percent inhibition; call rule not given here;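 note: growth measured after seven days incubation then overnight dye step; 0% = bacteria only wells and 100% = bacteria with antibiotic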
Mtb UGM inh: blocks M. tuberculosis UGM enzyme; 320,000 compounds, 0.06% hits; purified UGM, fluorescence polarization probe displacement; P9WIQ1; inhibition, % at 10 µM; in the data active = inhibition above about 10%, passing the limit was not always enough
Target sequence (P9WIQ1 whole entry, looked up): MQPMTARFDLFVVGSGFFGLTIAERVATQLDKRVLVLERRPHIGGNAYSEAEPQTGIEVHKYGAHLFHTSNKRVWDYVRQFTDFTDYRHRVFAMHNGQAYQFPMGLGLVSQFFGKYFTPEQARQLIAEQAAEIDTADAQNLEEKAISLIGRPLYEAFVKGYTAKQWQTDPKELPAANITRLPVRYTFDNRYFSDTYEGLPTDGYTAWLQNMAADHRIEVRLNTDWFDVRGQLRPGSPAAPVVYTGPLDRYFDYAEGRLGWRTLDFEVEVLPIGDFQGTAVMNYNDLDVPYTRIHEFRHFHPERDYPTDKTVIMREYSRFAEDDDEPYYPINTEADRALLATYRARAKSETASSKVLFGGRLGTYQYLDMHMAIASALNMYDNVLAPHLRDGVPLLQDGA
FBA Mtb inh: inhibits M. tuberculosis FBA enzyme | AID 588726 | purified M. tuberculosis FBA, fluorescence read-out | P9WQA3 | inhibition, % at 1 µM | 360,000 compounds, 2.3% hits;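 note: 0% = vehicle and 100% = reference inhibitor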
RecA splice inh: Mtb RecA intein splicing inhibition. cell-free RecA intein splicing, fluorescence. P9WHJ3. 290,000 compounds, 0.75% hits. inhibition, % (concentration not given with the values); in the data active = inhibition above about 30%;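 note: 0% = vehicle wells and 100% = reference inhibitor control wells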
Rv3671c protease: Rv3671c (M. tuberculosis) protease inhibition; AID 2606; inhibition, % at 5.96 µM; 320,000 compounds, 0.048% hits; P9WHR9; in the data active = inhibition above about 38%;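 note: extracellular domain of Rv3671c used as enzyme; 0% = enzyme with DMSO and 100% = no enzyme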
GDH-TPI counter-1: inhibits GDH-TPI coupling enzymes, artifact for Mtb FBA screen; GDH-TPI coupled enzyme counterscreen, NADH absorbance; inhibition, % at 4.8 µM; 360,000 compounds, 1.2% hits; in the data active = inhibition above about 30%;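 note: 0% = DMSO wells and 100% = wells lacking the enzyme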
Mtb FBA inh conf: Mtb FBA inhibition, confirmed. shares compounds with FBA Mtb inh. purified M. tuberculosis FBA, fluorescence read-out. inhibition, % at 1 µM. 5,600 compounds, 78% hits;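 note: 0% = vehicle wells and 100% = reference inhibitor wells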
GDH-TPI counter-2: counter-screen for M. tuberculosis FBA inhibitors: GDH-TPI coupled enzyme inhibition | shares compounds with FBA Mtb inh | GDH-TPI coupled enzyme counterscreen, fluorescence | inhibition, % at 1 µM | 5,600 compounds, 81% hits | AID 652141; in the data active = inhibition above about 10%
The depositor's hits bear a star; i = inactive; x = no result given; + = active, no number. Rows were chosen to be rich in hits. Some 4% of all compounds tested hit in one or more screens of this group. Cut-off read from the data, not from the text of the source, unless noted: active = inhibition above about 27%; inactive = the rest.

SMILES	Mtb betalactam	Mtb UGM inh	FBA Mtb inh	RecA splice inh	Rv3671c protease	GDH-TPI counter-1	Mtb FBA inh conf	GDH-TPI counter-2
COc1ccc(C2=NN(S(=O)(=O)c3ccccc3)C(c3ccccc3)C2)cc1 (configuration not stated)	0	-1	3	1	-12	12	x	x
COc1cc2[nH]c3c(=O)n(CCN4CCOCC4)cnc3c2cc1OC	0	2	60*	0	5	8	+	+
C[n+]1ccc(/C=N/Nc2nc(Cl)c(C#N)c(Cl)c2Cl)cc1	7	-2	-14	9	4	10	x	x
C/C=C(/C)C(=O)O[C@@H]([C@H](O)c1cc2ccc(=O)oc2cc1OC)C(C)(C)O[C@@H]1O[C@H](CO)[C@@H](O)[C@H](O)[C@H]1O	0	1	59*	x	-1	12	161*	146*
Cc1cc(C)n2ncc(C(=O)NCc3ccc(Cl)cc3)c2n1	-4	0	34*	28	5	5	118*	89*
COc1cc(C(=O)NCCNc2nc3ccc(C)cc3cc2C#N)cc(OC)c1OC	-10	1	39*	-14	4	5	94*	80*
COc1cccc(C(=O)NCC(=O)OC(C)C(=O)NC23CC4CC(CC(C4)C2)C3)c1 (configuration not stated)	-2	-1	1	x	-2	-4	x	x
Cc1cc(OCc2nn[nH]n2)c2c3c(c(=O)oc2c1)CCCC3	-4	-1	84*	3	-10	10	59*	47*
CCCc1cc(=O)oc2cc(C)cc(OC(C)C(=O)NCc3ccncc3)c12 (configuration not stated)	9	0	58*	1	-7	5	+	+
C[n+]1c(-c2ccccc2)cc(-c2ccc(Cl)cc2)cc1-c1ccccc1	-1	0	71*	8	-12	-5	79*	69*
COc1cc(/C=C2\C(=O)ON=C2c2ccc(Cl)cc2)ccc1O	-11	2	x	25	-1	x	x	x
O=C(O)c1ccc(/C=N/N2CCN(c3ccccc3)CC2)cc1	-1	-1	-1	0	x	10	x	x
COc1ccc(-c2oc3cc(OC(C)=O)cc(OC(C)=O)c3c(=O)c2OC)cc1	x	x	3	x	x	23	x	x
CC(=O)Nc1ccc2c(CSc3nnc(N)s3)cc(=O)oc2c1	0	-1	27*	0	-8	42*	78*	67*
COCCN(CCOC)S(=O)(=O)c1ccc(C(=O)NC2CCN(Cc3ccccc3)CC2)cc1	-3	3	-4	-1	5	-16	x	x
O=C(OC1CCOC1=O)c1cc(Cl)ccc1[N+](=O)[O-] (configuration not stated)	2	0	0	-5	2	-2	x	x
CCOc1ccccc1N(CC(=O)NCc1ccccc1)C(=O)CCC(=O)Nc1cc(C)ccn1	-2	-1	1	1	-7	-4	x	x
O=C(NCc1ccc(Cl)cc1)c1cnn2ccccc12	-3	x	38*	0	16	6	2	-4
CCCCC1OC23CCCCC2C(C#N)(C(=N)O3)C1(C#N)C#N (configuration not stated)	-8	2	42*	-270	3	-11	-2	3
CCN(C(=S)Nc1cccc2ccccc12)c1ccccc1	x	x	30*	x	x	13	58*	43*
CC1(C)Cc2nc(N)c(C(=O)NCCO)cc2CO1	-6	-1	98*	1	1	10	+	+
CCCc1cc(N2CCN(C(=O)c3ccco3)CC2)n2c(nc3ccccc32)c1C#N	0	-1	32*	-90	-3	1	100*	84*
COc1ccc(C(C(=O)NCC2CCCO2)N(C(=O)CNC(=O)c2cccs2)c2ccc(NC(C)=O)cc2)cc1OC (configuration not stated)	-6	-1	3	-1	3	-6	x	x
CN(C)c1ccc(NC(=O)c2ccc3nc[nH]c3c2)cc1	4	0	1	-3	4	7	x	x
CC(=O)Nc1ccc(S(=O)(=O)N2CCN(c3nc(C)cc(C)n3)CC2)cc1	5	1	-1	-3	3	-6	x	x
SMILES	Mtb betalactam	Mtb UGM inh	FBA Mtb inh	RecA splice inh	Rv3671c protease	GDH-TPI counter-1	Mtb FBA inh conf	GDH-TPI counter-2
N#Cc1nc(-c2ccco2)oc1N1CCC(Cc2ccccc2)CC1	0	0	30*	8	-9	6	-2	0
CNC(=S)Nc1ccc(-c2nc3ccc(C)cc3s2)cc1	73	3	93*	-2	1	20	45*	32*
COC(=O)c1cc(NC(=O)CC2Oc3ccccc3NC2=O)cc(C(=O)OC)c1 (configuration not stated)	5	-3	40*	-2	-8	3	79*	69*
CCCOc1ccc(CNC(=O)c2ccc3c(c2)N(CC)CCS3)cc1	-6	3	75*	-1	17	1	157*	99*
O=C(NC1=NCCS1)c1ccc([N+](=O)[O-])cc1Cl	-9	2	-1	-2	5	9	x	x
CC(=O)N(CC(=O)N(CC(=O)O)c1ccc(Cl)cc1)c1ccc(Cl)cc1	x	x	-2	x	x	9	x	x
CC(OC(=O)c1ccc(Cl)c(S(=O)(=O)N2CCCC2)c1)C(=O)NC1CCCCC1C (configuration not stated)	5	1	x	1	1	x	x	x
Cc1ccc(S(=O)(=O)CC(CN2CCOCC2)N2CCOCC2)cc1 (configuration not stated)	-5	1	-3	-7	2	7	x	x
CCn1c(=O)n(CC)c2cc(NC(=O)CSc3ccc([N+](=O)[O-])cn3)ccc21	-2	0	4	x	-2	19	x	x
O=C(NCc1ccccn1)C1CCCCC1	16	2	1	-10	-2	-9	x	x
O=C(NC1CCCCCC1)C1c2ccccc2C(=O)N1Cc1cccnc1 (configuration not stated)	-13	-1	7	-2	0	12	x	x
CN(C)CCSc1nc(N)c2c3c(sc2n1)CN(C)CC3	-15	2	38*	-3	-10	27	73*	62*
COc1ccc2oc(-c3ccncc3)cc(=O)c2c1	x	x	30*	x	x	5	+	+
Cn1cnnc1SCC(=O)NN1C(=O)NC(C)(c2ccccc2)C1=O (configuration not stated)	-6	0	-1	x	4	-1	x	x
COc1ccc(-c2nc3ccccc3o2)cc1OC	-1	1	10	x	9	-5	x	x
c1ccc(CCNc2ccnc3cc4ccccc4cc23)cc1	x	x	47*	i	x	3	-1	-1
CC(=O)OC1CCC2(C)C(COc3ccc4ccc(=O)oc4c3)C(C)(O)CCC2C1(C)C (configuration not stated)	15	2	79*	9	-3	22	42*	38*
